{
  "source": "PubChem BioAssay (NCATS)",
  "key": {"[1]": {"target": "Peroxisome proliferator-activated receptor gamma (Homo sapiens) (UniProt P37231)", "sequence (P37231 whole entry, looked up)": "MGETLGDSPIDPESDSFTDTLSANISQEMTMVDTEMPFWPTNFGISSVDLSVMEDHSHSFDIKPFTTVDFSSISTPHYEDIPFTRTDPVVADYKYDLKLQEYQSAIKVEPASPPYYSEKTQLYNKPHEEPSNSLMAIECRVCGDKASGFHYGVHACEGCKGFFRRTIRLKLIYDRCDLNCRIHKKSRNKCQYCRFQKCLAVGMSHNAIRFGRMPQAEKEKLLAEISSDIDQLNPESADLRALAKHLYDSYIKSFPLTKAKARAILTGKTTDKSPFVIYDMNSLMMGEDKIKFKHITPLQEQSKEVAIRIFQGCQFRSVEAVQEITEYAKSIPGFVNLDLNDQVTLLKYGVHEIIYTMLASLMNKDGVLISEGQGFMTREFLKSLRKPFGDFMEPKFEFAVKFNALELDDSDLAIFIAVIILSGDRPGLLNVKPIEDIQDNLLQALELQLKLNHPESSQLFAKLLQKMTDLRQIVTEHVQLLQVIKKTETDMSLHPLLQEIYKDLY", "assay": "qHTS assay for small molecule antagonists of peroxisome proliferator-activated receptor gamma signaling (AID 588537; active means well fitted inhibition curve with a large enough effect in the signal ratio, with a control signal flat, not every such curve was filed as active; the % refers to the signal ratio; further: potency means the concentration at half of the fitted maximal effect)", "how_it_was_run": "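PPAR-gamma-UAS-bla HEK293 cells (3000/well, 1% charcoal/dextran-stripped FBS) were preincubated 6-6.5 h at 37 C, given titrated compounds, then stimulated with 50 nM rosiglitazone for 16 h. Beta-lactamase activity was read with CCF4 dye; IC50 came from Hill fits.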"}, "[2]": {"target": "Thyroid hormone receptor beta (Homo sapiens) (UniProt P10828)", "sequence (P10828 whole entry, looked up)": "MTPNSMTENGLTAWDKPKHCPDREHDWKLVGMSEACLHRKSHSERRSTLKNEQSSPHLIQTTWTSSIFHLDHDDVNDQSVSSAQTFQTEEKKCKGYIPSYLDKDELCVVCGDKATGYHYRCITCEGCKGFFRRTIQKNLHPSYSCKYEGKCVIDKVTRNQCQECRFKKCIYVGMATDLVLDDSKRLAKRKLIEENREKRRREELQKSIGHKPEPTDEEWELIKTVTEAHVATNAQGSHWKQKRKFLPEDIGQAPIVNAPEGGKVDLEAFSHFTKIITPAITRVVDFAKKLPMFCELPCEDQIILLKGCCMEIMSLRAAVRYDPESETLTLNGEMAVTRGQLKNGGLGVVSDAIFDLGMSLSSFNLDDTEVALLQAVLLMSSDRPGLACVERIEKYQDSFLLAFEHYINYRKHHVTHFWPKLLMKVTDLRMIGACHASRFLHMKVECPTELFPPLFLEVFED", "assay": "qHTS assay for small molecule agonists of thyroid hormone receptor beta signaling (AID 588545)", "how_it_was_run": "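Cells (2500/well) were seeded, incubated 4 hrs at 37 C, dosed with a compound series, incubated 18 hrs, loaded with CCF4 dye for 2 hrs at RT, then read for fluorescence. Data were scaled between DMSO (0%) and 10 nM T3 (100%).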"}, "[3]": {"assay": "qHTS assay for small molecule antagonists of retinoid X receptor alpha signaling (AID 588546; active means well fitted inhibition curve with a large enough effect in the signal ratio, with a control signal flat, not every such curve was filed as active; the % refers to the signal ratio)", "conditions": "HEK293T RXRa-UAS-bla, beta-lactamase ratio, antagonist mode; measured here: W530 green channel, cytotoxicity proxy", "how_it_was_run": "(§1)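 Beta-lactamase reporter inhibition, read as CCF4 fluorescence ratio (ex 405, em 460/530 nm) after 2 h at RT. HEK293T UAS-bla cells, 2500/well, were stimulated with 9-cis-RA at 500 or 100 nM final alongside test compound for 18 h at 37 C.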"}, "[4]": {"target": "Retinoic acid receptor RXR-alpha (Homo sapiens) (UniProt P19793)", "sequence (P19793 whole entry, looked up)": "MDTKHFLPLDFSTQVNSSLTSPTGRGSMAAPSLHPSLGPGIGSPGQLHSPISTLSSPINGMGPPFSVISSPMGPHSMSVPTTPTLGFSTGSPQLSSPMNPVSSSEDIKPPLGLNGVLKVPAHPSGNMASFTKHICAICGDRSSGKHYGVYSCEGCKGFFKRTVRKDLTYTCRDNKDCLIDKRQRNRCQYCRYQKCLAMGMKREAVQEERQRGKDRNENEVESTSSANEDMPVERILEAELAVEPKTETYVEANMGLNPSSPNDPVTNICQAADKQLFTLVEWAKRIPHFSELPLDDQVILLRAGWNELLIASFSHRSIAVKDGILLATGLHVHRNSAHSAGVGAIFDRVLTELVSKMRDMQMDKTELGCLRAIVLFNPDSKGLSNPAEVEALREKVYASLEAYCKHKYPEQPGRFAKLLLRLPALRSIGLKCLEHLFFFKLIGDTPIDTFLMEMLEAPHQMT", "assay": "qHTS assay for small molecule antagonists of retinoid X receptor alpha signaling (AID 588546)", "conditions": "HEK293T RXRa-UAS-bla, beta-lactamase ratio, antagonist mode", "how_it_was_run": "as §1"}, "[5]": {"target": "Peroxisome proliferator-activated receptor gamma (Homo sapiens) (UniProt P37231)", "assay": "qHTS assay for small molecule agonists of peroxisome proliferator-activated receptor gamma signaling (AID 588536; active means well fitted curve in the direction sought with a large enough effect in the signal ratio, with a control signal flat, not every such curve was filed as active; the % refers to the signal ratio)", "how_it_was_run": "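GeneBLAzer PPAR-gamma-UAS-bla HEK293 cells in 1% charcoal/dextran-treated FBS medium were treated 16 h at 37 C with compounds. Beta-lactamase activity was read by CCF4 ratio (460/530 nm). Response was normalized to 2 uM rosiglitazone (100%) and DMSO, then Hill-fitted for EC50 and efficacy.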"}, "[6]": {"target": "Vitamin D3 receptor (Homo sapiens) (UniProt P11473)", "sequence (P11473 whole entry, looked up)": "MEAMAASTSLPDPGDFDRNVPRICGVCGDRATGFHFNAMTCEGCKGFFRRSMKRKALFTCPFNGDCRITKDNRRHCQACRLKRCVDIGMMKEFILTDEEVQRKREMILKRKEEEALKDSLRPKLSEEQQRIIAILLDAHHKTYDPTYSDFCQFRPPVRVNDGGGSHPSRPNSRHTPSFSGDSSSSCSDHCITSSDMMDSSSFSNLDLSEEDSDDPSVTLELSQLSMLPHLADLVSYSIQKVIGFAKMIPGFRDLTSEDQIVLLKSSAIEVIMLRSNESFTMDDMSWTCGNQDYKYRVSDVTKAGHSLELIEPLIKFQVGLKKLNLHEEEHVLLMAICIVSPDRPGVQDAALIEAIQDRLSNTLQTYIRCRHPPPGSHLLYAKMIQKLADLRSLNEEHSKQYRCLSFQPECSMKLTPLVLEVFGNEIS", "assay": "qHTS assay for small molecule antagonists of vitamin D receptor signaling (AID 588541)", "how_it_was_run": "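VDR-UAS-bla HEK293T cells (2000/well, 2% charcoal-stripped FBS) were treated with titrated compounds plus 1-alpha,25-dihydroxyvitamin D3 (50 nM or 3 nM final) for 16 h at 37 C. CCF4 beta-lactamase fluorescence was read; Hill fits gave IC50.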"}, "[7]": {"target": "Vitamin D3 receptor (Homo sapiens) (UniProt P11473)", "assay": "qHTS assay for small molecule agonists of vitamin D receptor signaling (AID 588543)", "how_it_was_run": "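VDR-UAS-bla HEK293T cells, 2000/well, 2% charcoal-stripped FBS; compound titration 16 h at 37 C; CCF4 beta-lactamase ratio read. Normalized to 50 nM 1-alpha,25-dihydroxyvitamin D3 (100%) and DMSO; Hill fit gives EC50, efficacy.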"}, "[8]": {"assay": "qHTS assay for small molecule agonists of retinoid X receptor alpha signaling (AID 588544)", "conditions": "HEK293T RXRa-UAS-bla, beta-lactamase reporter, 18 h; 530 nm emission"}, "[9]": {"target": "Retinoic acid receptor RXR-alpha (Homo sapiens) (UniProt P19793)", "assay": "qHTS assay for small molecule agonists of retinoid X receptor alpha signaling (AID 588544)"}, "[10]": {"target": "Thyroid hormone receptor beta (Homo sapiens) (UniProt P10828)", "assay": "qHTS assay for small molecule antagonists of thyroid hormone receptor beta signaling (AID 588547; active means well fitted inhibition curve with a large enough effect in the signal ratio, with a control signal flat, not every such curve was filed as active; the % refers to the signal ratio)", "conditions": "TR-UAS-bla HEK293, beta-lactamase ratio, antagonist mode, 18 h", "how_it_was_run": "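TR-UAS-bla GripTite HEK293 cells in 2% charcoal/dextran FBS medium were preincubated 4 h at 37 C, given compound (0.59 nM to 92 uM) plus 0.4 nM T3 (final) for 18 h, then CCF4 for 2 h at RT; Hill fit gave IC50.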"}},
  "note": "Results filed as inconclusive are left out. Entries that show only a call come without a potency. Calls of active or inactive are those of the source. Unless noted, the call rests on the fitted dose curve. Wherever activity change % (negative = inhibition) is given: series mostly up to about 77 µM. Wherever potency is given: potency means the concentration at half of the fitted maximal effect.",
  "data": [
    {"smiles": "CCCc1c(OCCCOc2ccc(OCC(=O)O)cc2)ccc(C(C)=O)c1O", "values": [
      {"measurement": "Potency", "setting": "[1]", "result": "inactive"},
      {"measurement": "outcome", "setting": "[2]", "result": "inactive"},
      {"measurement": "max response", "setting": "[3]", "result": 32.8, "unit": "%"},
      {"measurement": "max response", "setting": "[4]", "result": "-30.3% (inactive)"}
    ]},
    {"smiles": "NC(=O)c1ccccc1", "values": [
      {"measurement": "Potency", "setting": "[5]", "result": "inactive"},
      {"measurement": "Potency", "setting": "[1]", "result": "inactive"},
      {"measurement": "outcome", "setting": "[6]", "result": "inactive"},
      {"measurement": "outcome", "setting": "[7]", "result": "inactive"},
      {"measurement": "max response", "setting": "[8]", "result": -1.09, "unit": "%"},
      {"measurement": "Potency", "setting": "[9]", "result": "inactive"},
      {"measurement": "outcome", "setting": "[2]", "result": "inactive"},
      {"measurement": "max response", "setting": "[3]", "result": -3.13, "unit": "%"},
      {"measurement": "max response", "setting": "[4]", "result": "5.33% (inactive)"},
      {"measurement": "activity change % (negative = inhibition)", "setting": "[10]", "result": "-4.09% (inactive)"}
    ]},
    {"smiles": "C/C(=C\\c1ccc(C(=O)O)cc1)c1ccc2c(c1)C(C)(C)CCC2(C)C", "values": [
      {"measurement": "outcome", "setting": "[6]", "result": "inactive"},
      {"measurement": "outcome", "setting": "[7]", "result": "inactive"},
      {"measurement": "max response", "setting": "[8]", "result": 0.91, "unit": "%"},
      {"measurement": "Potency", "setting": "[9]", "result": "708 nM (active)"},
      {"measurement": "max response", "setting": "[3]", "result": -6.55, "unit": "%"},
      {"measurement": "max response", "setting": "[4]", "result": "9.51% (inactive)"}
    ]},
    {"smiles": "CC1=C(/C=C/C(C)=C/C=C/C(C)=C\\C(=O)O)C(C)(C)CCC1", "values": [
      {"measurement": "Potency", "setting": "[1]", "result": "inactive"},
      {"measurement": "outcome", "setting": "[6]", "result": "inactive"},
      {"measurement": "outcome", "setting": "[2]", "result": "inactive"},
      {"measurement": "activity change % (negative = inhibition)", "setting": "[10]", "result": "9.82% (inactive)"}
    ]},
    {"smiles": "CC[C@@H]1Cc2cc(O)ccc2C2=C1c1ccc(O)cc1C[C@H]2CC", "values": [
      {"measurement": "outcome", "setting": "[7]", "result": "inactive"}
    ]},
    {"smiles": "CCCc1c(-c2ccc(O)cc2)nn(-c2ccc(O)cc2)c1-c1ccc(O)cc1", "values": [
      {"measurement": "Potency", "setting": "[1]", "result": "22.4 µM (active)"},
      {"measurement": "outcome", "setting": "[7]", "result": "inactive"}
    ]},
    {"smiles": "CC(=O)C(C)=O", "values": [
      {"measurement": "Potency", "setting": "[5]", "result": "inactive"},
      {"measurement": "outcome", "setting": "[6]", "result": "inactive"},
      {"measurement": "outcome", "setting": "[7]", "result": "inactive"},
      {"measurement": "max response", "setting": "[8]", "result": -1.88, "unit": "%"},
      {"measurement": "Potency", "setting": "[9]", "result": "inactive"},
      {"measurement": "outcome", "setting": "[2]", "result": "inactive"},
      {"measurement": "max response", "setting": "[3]", "result": 7.05, "unit": "%"},
      {"measurement": "max response", "setting": "[4]", "result": "13% (inactive)"},
      {"measurement": "activity change % (negative = inhibition)", "setting": "[10]", "result": "-0.316% (inactive)"}
    ]},
    {"smiles": "CCCCCCCCCCCCCCSCC(=O)O", "values": [
      {"measurement": "Potency", "setting": "[5]", "result": "28.2 µM (active)"},
      {"measurement": "outcome", "setting": "[2]", "result": "inactive"},
      {"measurement": "max response", "setting": "[3]", "result": 10.4, "unit": "%"},
      {"measurement": "max response", "setting": "[4]", "result": "5.79% (inactive)"},
      {"measurement": "activity change % (negative = inhibition)", "setting": "[10]", "result": "-24.7% (inactive)"}
    ]}
  ]
}
